Lassa entry inh = blocks Lassa virus binding to or entry into cells; Lassa virus pseudotype entry inhibition, cell reporter; Potency, µM (highest dose often 37.9 µM), actives largely listed as inhibitors; hit rate 1.2% among 300,000; AID 540256; calls by dose curve; tested in HEK293 cells; also: nearly all actives have a fitted effect of over 50% in size
FMDV inh = blocks foot and mouth disease virus | FMDV antiviral cell-based qHTS | Potency, µM (series often up to 57.9 µM), usual class: inhibitors | hit rate 1.2% among 410,000 | AID 1159524; calls by dose curve; tested in HEK293T cells; also: read-out not given here; nearly all actives have a fitted effect of over 45% in size
CHX counter = affects cycloheximide protein synthesis inhibition readout, counter-screen | cell reporter, cycloheximide protein synthesis inhibition counterscreen | max response, % | hit rate 12% among 300,000 | AID 2314; in the data active = max response mostly above about 13%, no sharp cut-off; inactive = mostly below about 14%; also: read at 38.3 µM for the half of the compounds with a filed dose
HCV inh = blocks hepatitis C virus; Huh7.5.1 HCVcc-Cre infection, luciferase reporter, 44 h; Potency, µM (series often up to 41.8 µM), hits mostly inhibitors; hit rate 3.4% among 340,000; active = well fitted inhibition curve with a large enough effect; inconclusive = small, poorly fitted or top-dose-only effect, or another doubt; inactive = no such curve, though single readings can be large or run the other way
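Reporter virus HCVcc-Cre (~0.5 moi) infects cells exposed to compound; seeding density 1,000 cells/well with 4 h settling beforehand. Luminescence, 15 sec read, taken 44 h post-infection following a 15 min RT substrate incubation.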
Shiga toxin inh = Shiga toxin inhibition; Vero cells, Shiga toxin protein synthesis inhibition reporter; inhibition, % at 38.7 µM; hit rate 9.2% among 290,000; AID 2315; in the data active = inhibition mostly above about 28%, no sharp cut-off; inactive = mostly below about 43%
Marburg entry inh = inhibitors of Marburg virus binding or cell entry; Marburg virus pseudotyped entry inhibition, cell reporter; Potency, µM (series often up to 37.8 µM), actives largely listed as inhibitors; hit rate 1.8% among 300,000; AID 540276; calls by dose curve; tested in HEK293 cells
A number is an active result; i = inactive; ? = inconclusive; nt = not tested or not shown. Most compounds without a hit are left out; they make up all but 13% or so of the library.

SMILES | Lassa entry inh | FMDV inh | CHX counter | HCV inh | Shiga toxin inh | Marburg entry inh
CC(C)C(CCNC(=O)CN1C(=O)c2ccccc2C1=O)c1ccco1 (centres undefined) | i | i | i | i | i | i
CCN1CCN(Cc2c(O)ccc3c(=O)c(-c4ccccc4OC)coc23)CC1 | i | nt | i | i | i | i
CCn1nccc1C(=O)Nc1cc(Cl)ccc1Cl | i | i | i | ? | i | i
O=C(Nc1ccc(NC(=O)c2ccccc2O)cc1)Nc1ccc(F)cc1F | i | i | i | ? | i | i
S=C(NCc1ccco1)N/N=C/c1ccncc1 | i | i | i | i | i | i
Cc1ccc(NS(=O)(=O)c2cc(NC(=O)c3cc4c(s3)CCCC4)ccc2C)c(C)c1 | i | i | i | ? | i | ?
CCN1C(=O)CC(c2cccnc2)=Nc2ccccc21 | nt | i | i | i | i | nt
Cc1cc(N/N=C/c2cccc(Cl)c2)nc(-n2nc(C)cc2C)n1 | ? | i | i | 18µM | i | ?
COc1ccc(C(c2nnnn2CCc2ccccc2)N2CCN(C3CCCC3)CC2)cc1 (centres undefined) | ? | i | 42.0 | ? | 60.2 | ?
C=CC(=O)Nc1ccc(Nc2nc(NC3CCC(N(C)C)CC3)nc3c2ncn3C(C)C)cc1 (centres undefined) | nt | i | nt | 1.26µM | nt | nt
Cc1n[nH]c(C)c1CNCc1c(C(=O)N2CCCCCCC2)nc2ccc(Cl)cn12 | nt | i | i | i | i | nt

Bioassay records as filed in PubChem BioAssay.
